This is a sample that favours compounds with a hit; in the whole collection about 2.3% have one here.
MBD2 inh: inhibitors of MBD2 binding to methylated DNA, primary screen, biochemical, TR-FRET, DNA-binding domain, human. Methyl-CpG-binding domain protein 2 (Homo sapiens), Q9UBB5. inhibition, % at 4.4 µM. MBD2 binding to methylated oligonucleotide. 370,000 compounds, 0.31% hits; in the data active = inhibition above about 13%
UHRF1 MBD2 ctr: UHRF1 methylated DNA binding inhibitors, primary screen, counter-screen for MBD2 inhibitor project, biochemical, TR-FRET, human UHRF1, single concentration; E3 ubiquitin-protein ligase UHRF1 (Homo sapiens), Q96T88; UHRF1 binding to methylated oligo; inhibition, % at 4.4 µM; 370,000 compounds, 0.75% hits; AID 687016, 2013; in the data active = inhibition above about 21%;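 note: UHRF1 SRA domain binding a hemimethylated CpG hairpin DNA probe; 0% = median of test compound wells and 100% = reference inhibitor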
PLC-beta3 inh: human PLC-beta3 inhibitors, primary screen, biochemical, fluorescence; 1-phosphatidylinositol 4,5-bisphosphate phosphodiesterase beta-3 (Homo sapiens), Q01970; Purified PLC-beta3, fluorogenic substrate; inhibition, % at 12.2 µM; 370,000 compounds, 0.18% hits; in the data active = inhibition above about 11%;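 note: 0% = median of compound wells on plate and 100% = full blocker control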
PLC-gamma1 inh: PLC-gamma1 enzyme inhibitors, primary screen, biochemical, fluorescence, purified enzyme; AID 720700, 2013; inhibition, % at 12.2 µM; 1-phosphatidylinositol 4,5-bisphosphate phosphodiesterase gamma-1 (Homo sapiens), P19174; fluorogenic substrate; 370,000 compounds, 0.84% hits
LEDGF integ inh: blockers of LEDGF/p75-dependent integrase strand transfer – biochemical, TR-FRET, high throughput, primary screen. HIV-1 integrase (with human LEDGF/p75). TR-FRET IN-LEDGF/p75 DNA integration, Eu/Cy5. inhibition, % at 3.7 µM. 370,000 compounds, 0.64% hits;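 active = inhibition above the screen-wide mean plus 3 SD, cut at about 13% in these data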;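 note: signal is the Cy5 over europium emission ratio at 671 and 618 nm; 0% = plate median of compound wells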
PLCg1 ctr: PLC-gamma1 enzyme inhibitors, counter-screen for PLC-beta3 inhibitor project, biochemical, fluorescence. purified PLC-gamma1, fluorogenic substrate. 3,300 compounds, 3.1% hits. inhibition, % at 12.3 µM. shares compounds with PLC-gamma1 inh
PLCb3 confirm: PLC-beta3 inhibitor confirmation, biochemical, fluorescence, purified enzyme | shares compounds with PLC-gamma1 inh | fluorogenic substrate fluorescence | inhibition, % at 12.3 µM | 3,300 compounds, 1% hits | AID 743261, 2014; in the data active = inhibition above about 11%
Active calls of the source: *; i = inactive; · = no result given; ! = a repeat was not active. Cut-off read from the data, not from the text of the source, unless noted: active = inhibition above about 9.5%; inactive = the rest.

SMILES	MBD2 inh	UHRF1 MBD2 ctr	PLC-beta3 inh	PLC-gamma1 inh	LEDGF integ inh	PLCg1 ctr	PLCb3 confirm
CC(C)CC(NC(=O)C1CCCN1C(=O)OC(C)(C)C)C(=O)NCC(N)=O (centres undefined)	0.8	3.7	13.8*	7.1	7.2	-1.6	2.3
CCCCOCCCNC(=O)c1ccc(OCC)cc1	-0.1	0.5	1.7	10.1*	2.2	-4.2	-1.7
O=C(N/N=C/C(Cl)=C/c1ccc([N+](=O)[O-])cc1)C(=O)Nc1cccc(C(=O)O)c1	-8.1	1.0	6.3	13.0*	2.8	-22.5	-18.7
CCN(CC)C(=O)Oc1ccc(Br)cc1C(=O)Nc1ccc(F)cc1F	-3.5	6.6	0.9	9.7*	3.3	0.0	-5.7
COc1ccc(/C=N/Nc2nnc(Cc3ccc(OC)c(OC)c3)c(=O)[nH]2)cc1OC	4.2	20.4	10.8*	4.0	7.4	2.5	3.9
Cc1cc(NC(=O)COC(=O)C2CC(=O)N(c3ccc(Br)cc3)C2)no1 (centres undefined)	2.6	1.4	-11.8	0.1	1.5	·	·
C=CCC[C@H](Cc1ccc(F)cc1)C(=O)OC[C@@H]1CCCN1C(=O)[C@@H](CC=C)CC(=O)NCCO	5.3	9.0	0.8	0.9	2.0	·	·
COc1ccc(NC(=O)C(OC)c2ccccc2)cc1Cl (centres undefined)	5.5	1.8	1.2	-2.8	-0.2	·	·
Cc1ccc(CNCC(O)(c2ccccc2)c2ccc(Cl)cc2)cc1 (centres undefined)	0.2	-1.9	4.9	2.4	-4.4	·	·
COC(=O)CC(C(=O)Nc1cc(C(=O)OC)cc(C(=O)OC)c1)N1CCN(C)CC1 (centres undefined)	-5.2	-0.5	11.3*	14.3*	2.4	-3.8	0.3
CCOCCCNC(=O)Cn1cc2c(n1)-c1c(oc(C(=O)N3CCCC3)c1C)CC2	-0.4	7.1	-46.2	-32.7	1.8	·	·
Cc1ccc(S(=O)(=O)CC(=O)Nc2nc(-c3ccccc3)cs2)cc1	1.7	-2.0	3.0	3.8	3.4	·	·
Cn1cnnc1SCNC(=O)C(F)(F)F	-7.4	-3.2	12.4*	5.8	6.3	-8.2	-3.5
CN(CCc1ccccc1)C(=O)c1ccc2c(c1)ncn2C1CCCCC1	4.2	0.3	-2.0	2.4	-4.3	·	·
COc1ccc(Nc2nc(Nc3ccc(OC)cc3)nc(SC3=NCCS3)n2)cc1	2.5	-0.6	0.8	12.8*	3.0	3.6	4.2
CC(=O)c1ccc(N2CCN(C(=O)c3ccco3)CC2)c(F)c1	-1.9	-0.1	-1.5	-1.3	-2.1	·	·
Cc1nc(SCc2ccccc2C#N)n[nH]1	3.7	-2.0	-0.2	-0.6	1.5	·	·
CCc1nc(SCC(=O)NCc2ccc(F)cc2)c2c(=O)n(C)c(=O)n(C)c2n1	-2.2	0.3	2.9	46.3*	-2.7	-8.6	-3.8
CCOC(=O)C1CCN(C(=O)c2ccc3c(c2)OCCO3)CC1	2.0	1.4	-7.6	11.9*	-5.2	-1.1	0.6
CCOc1ccc(-n2c(SCC(=O)Nc3ccccc3-c3ccccc3)nnc2-c2cccs2)cc1	1.2	-2.2	1.5	2.6	2.1	·	·
COc1ccc(-n2c(SCC(=O)N/N=C(/C)c3cccc(O)c3)nc3ccccc3c2=O)cc1	-3.1	0.7	2.3	-2.3	-0.8	·	·
CN1C2CC(OC(=O)C(CO)c3ccccc3)CC1C1OC12 (centres undefined)	-1.7	4.3	-1.8	10.5*!	i	-2.2	-1.2
CCCC[C@H]1C2CC(OC(=O)Nc3ccc4c(c3)OCO4)C(C2)[C@H]2CCCCN21 (some centres undefined)	3.1	-1.8	3.0	1.8	2.7	·	·
O=C(Nn1c(SCc2cccc([N+](=O)[O-])c2)nc2ccccc2c1=O)c1ccccc1	-2.4	6.7	4.0	10.7*	0.6	-1.1	3.1
COc1ccccc1/C=C(/C(=O)OCC(=O)NCc1ccccc1)c1ccccc1	-3.6	5.8	12.1*	12.7*	4.0	-1.2	-1.5
SMILES	MBD2 inh	UHRF1 MBD2 ctr	PLC-beta3 inh	PLC-gamma1 inh	LEDGF integ inh	PLCg1 ctr	PLCb3 confirm
CN(C)S(=O)(=O)NC(c1ccccc1)c1ccccc1	-1.4	3.0	6.6	12.2*	3.0	-3.9	0.8
CC(C)c1cc(C(=O)N(C2CCCCC2)C2CCCCC2)no1	3.4	-0.2	1.1	0.4	-3.1	·	·
O=C(NCCCN1CCOCC1)c1cccnc1	-1.3	0.1	-0.2	-1.6	-2.2	·	·
COc1ccc(CN(CC#Cc2ccccc2)Cc2ccccc2)c(OC)c1	3.2	-1.0	2.5	-0.5	-2.5	·	·
CN1C(=O)[C@@]2(O[C@H]3[C@H]4C=C[C@@H]([C@H]5C(=O)N(Cc6ccccc6)C(=O)[C@@H]45)N3C3=C2C(=O)CC3)c2ccccc21	-5.6	4.7	14.0*	2.6	8.0	-2.2	2.4
CCOc1ccc(N(CC(=O)NC2CCCC2)C(=O)CCCC(=O)Nc2ccccn2)cc1	-4.9	6.9	14.6*	5.0	4.4	0.9	-6.0
O=C(C1CCCN(S(=O)(=O)c2ccc([N+](=O)[O-])cc2)C1)N1CCN(Cc2ccccc2)CC1 (centres undefined)	0.4	2.0	3.1	1.7	2.2	·	·
O=C(O)CC1=C(c2ccc(F)cc2)CCC1=O	-4.1	2.5	13.6*	6.3	0.4	-6.8	-3.2
CN(Cc1ccccc1)C(=O)OCc1cn(Cc2ccccc2F)nn1	0.3	0.0	-0.2	-2.1	0.4	·	·
C/C=C/C(=O)OCC(=O)Nc1ccccc1Br	2.5	7.1	-0.2	9.6*	6.2	-6.4	-1.0
CC(c1nccs1)N(C)C(=O)CCc1nnc(CCc2ccccc2)o1 (centres undefined)	-5.1	2.0	3.5	11.9*	3.1	1.5	-2.1
CCOC(=O)CC[C@@H]1CC[C@]2(CCCN(C(=O)c3ccc4ccccc4n3)C2)O1	-5.8	-1.9	-0.5	-0.5	-2.2	·	·
Cc1ccc(C(=O)NCCN2CCOCC2)cc1S(=O)(=O)N1CCCCC1	-2.6	1.7	-5.7	-1.4	-0.8	·	·
Cc1ccc(-c2nc3ccc([N+](=O)[O-])cc3[nH]2)cc1	4.5	-2.1	-7.5	1.1	1.3	·	·
COc1ccc(-c2csc(=NCCO)n2-c2ccccc2)cc1	8.5	6.6	-3.6	10.0*	-4.4	-3.4	-1.2

High-throughput results as filed in PubChem.
